Reference: PubChem BioAssay AID1159580 (chemical genetic matrix, 2015)
Screen size: about 5,500 compounds; about 2,000 (36%) were called active. Not shown: some 18% with an inconclusive outcome. The list shows a part of the results. Values without a mark were called inactive. No stated cut-off is given here; in the data, active means normalized growth mostly below about 0.91 (no sharp cut-off); inconclusive means no clear call, values can overlap the other calls; inactive means mostly above about 0.92.

Experiment: chemical genetic growth profiling, strain panel (AID 1159580);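 further: tested at 20 µM; growth read once vehicle control cultures reached saturation at 30 °C; 1 = growth at the plate median or of vehicle wells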
Conditions: S. cerevisiae deletion strains, growth OD
[1] = locus YAR019C, strain CDC15, stronger effect = lower value
[2] = locus YBL105C, strain PKC1, stronger effect = lower value
[3] = locus YBR135W, strain CKS1, stronger effect = lower value
[4] = locus YBR136W, strain MEC1, stronger effect = lower value
[5] = locus YDL017W, strain CDC7, stronger effect = lower value
[6] = locus YDL101C, strain DUN1, stronger effect = lower value
[7] = locus YDL214C, strain PRR2, stronger effect = lower value
[8] = locus YDR052C, strain DBF4, stronger effect = lower value
[9] = locus YDR054C, strain cdc34, stronger effect = lower value
[10] = locus YDR226W, strain ADK1, stronger effect = lower value
[11] = locus YDR477W, strain SNF1, stronger effect = lower value
[12] = locus YER123W, strain YCK3, stronger effect = lower value
[13] = locus YER133W, strain GLC7, stronger effect = lower value
[14] = locus YFL029C, strain CAK1, stronger effect = lower value
[15] = locus YFR003C, strain YPI1, stronger effect = lower value
[16] = locus YFR019W, strain FAB1, stronger effect = lower value
[17] = locus YFR028C, strain CDC14, stronger effect = lower value
[18] = locus YGR040W, strain KSS1, stronger effect = lower value
[19] = locus YGR052W, strain FMP48, stronger effect = lower value
[20] = locus YGR092W, strain DBF2, stronger effect = lower value
[21] = locus YHR030C, strain SLT2, stronger effect = lower value
[22] = locus YHR079C, strain IRE1, stronger effect = lower value
[23] = locus YHR082C, strain KSP1, stronger effect = lower value
[24] = locus YHR205W, strain SCH9, stronger effect = lower value
[25] = locus YIL147C, strain SLN1, stronger effect = lower value
[26] = locus YJL095W, strain BCK1, stronger effect = lower value
[27] = locus YJL157C, strain FAR1, stronger effect = lower value
[28] = locus YJR066W, strain TOR1 (second series), stronger effect = lower value
[29] = locus YJR066W, strain TOR1, stronger effect = lower value
[30] = locus YKL048C, strain ELM1, stronger effect = lower value
[31] = locus YKL067W, strain YNK1, stronger effect = lower value
[32] = locus YKL101W, strain HSL1, stronger effect = lower value
[33] = locus YKL193C, strain SDS22, stronger effect = lower value
[34] = locus YKL203C, strain TOR2, stronger effect = lower value
[35] = locus YLR113W, strain HOG1, stronger effect = lower value
[36] = locus YLR133W, strain CKI1, stronger effect = lower value
[37] = locus YLR403W, strain SFP1, stronger effect = lower value
[38] = locus YML070W, strain DAK1, stronger effect = lower value
[39] = locus YMR001C, strain CDC5, stronger effect = lower value
[40] = locus YMR205C, strain PFK2 (second series), stronger effect = lower value
[41] = locus YMR277W, strain FCP1, stronger effect = lower value
[42] = locus YNL006W, strain LST8, stronger effect = lower value
[43] = locus YNL020C, strain ARK1, stronger effect = lower value
[44] = locus YNL183C, strain NPR1, stronger effect = lower value
[45] = locus YNL222W, strain SSU72, stronger effect = lower value
[46] = locus YNL307C, strain MCK1 (second series), stronger effect = lower value
[47] = locus YOL078W, strain AVO1, stronger effect = lower value
[48] = locus YOL136C, strain PFK27, stronger effect = lower value
[49] = locus YOR061W, strain CKA2, stronger effect = lower value
[50] = locus YOR119C, strain RIO1, stronger effect = lower value
[51] = locus YOR231W, strain MKK1, stronger effect = lower value
[52] = locus YOR329C, strain SCD5, stronger effect = lower value
[53] = locus YPL031C, strain PHO85, stronger effect = lower value
[54] = locus YPL153C, strain RAD53, stronger effect = lower value
[55] = locus YPL204W, strain HRR25, stronger effect = lower value
[56] = locus YPL209C, strain IPL1, stronger effect = lower value
[57] = locus YPL256C, strain CLN2, stronger effect = lower value
[58] = locus YPR025C, strain CCL1, stronger effect = lower value
[59] = locus YPR106W, strain ISR1, stronger effect = lower value
[60] = strain NNK1, stronger effect = lower value
[61] = strain TSCII, stronger effect = lower value

Q: With `COC(=O)/C=C1/OC(c2ccc(OC)cc2)=CC1=O` as the compound, how does the normalized growth [1] read?
A: 0.283 (active)

Q: And the normalized growth [2]?
A: 0.594 (active)

Q: What about the normalized growth [3] of the same compound?
A: 0.428 (active)

Q: What about the normalized growth [4] of the same compound?
A: 0.671 (active)

Q: And the normalized growth [5]?
A: 0.968

Q: What about the normalized growth [6] of the same compound?
A: 0.447 (active)

Q: And the normalized growth [7]?
A: 0.105 (active)

Q: And the normalized growth [8]?
A: 0.981

Q: And the normalized growth [9]?
A: 0.464 (active)

Q: And the normalized growth [10]?
A: 0.923

Q: And the normalized growth [11]?
A: 0.101 (active)

Q: What about the normalized growth [12] of the same compound?
A: 0.102 (active)

Q: What about the normalized growth [13] of the same compound?
A: 0.0947 (active)

Q: And the normalized growth [14]?
A: 0.177 (active)

Q: What about the normalized growth [15] of the same compound?
A: 0.98

Q: And the normalized growth [16]?
A: 0.099 (active)

Q: What about the normalized growth [17] of the same compound?
A: 0.433 (active)

Q: And the normalized growth [18]?
A: 0.108 (active)

Q: And the normalized growth [19]?
A: 0.125 (active)

Q: And the normalized growth [20]?
A: 0.154 (active)

Q: And the normalized growth [21]?
A: 0.14 (active)

Q: And the normalized growth [22]?
A: 0.29 (active)

Q: What about the normalized growth [23] of the same compound?
A: 0.143 (active)

Q: What about the normalized growth [24] of the same compound?
A: 0.0277 (active)

Q: And the normalized growth [25]?
A: 0.978

Q: And the normalized growth [26]?
A: 0.124 (active)

Q: And the normalized growth [27]?
A: 0.121 (active)

Q: What about the normalized growth [28] of the same compound?
A: 0.102 (active)

Q: And the normalized growth [29]?
A: 0.15 (active)

Q: And the normalized growth [30]?
A: 0.402 (active)

Q: What about the normalized growth [31] of the same compound?
A: 0.0947 (active)

Q: What about the normalized growth [32] of the same compound?
A: 0.156 (active)

Q: What about the normalized growth [33] of the same compound?
A: 0.221 (active)

Q: And the normalized growth [34]?
A: 0.103 (active)

Q: And the normalized growth [35]?
A: 0.163 (active)

Q: What about the normalized growth [36] of the same compound?
A: 0.129 (active)

Q: And the normalized growth [37]?
A: 0.16 (active)

Q: What about the normalized growth [38] of the same compound?
A: 0.0894 (active)

Q: And the normalized growth [39]?
A: 0.273 (active)

Q: And the normalized growth [40]?
A: 0.152 (active)

Q: What about the normalized growth [41] of the same compound?
A: 0.274 (active)

Q: What about the normalized growth [42] of the same compound?
A: 0.989

Q: What about the normalized growth [43] of the same compound?
A: 0.315 (active)

Q: What about the normalized growth [44] of the same compound?
A: 0.115 (active)

Q: What about the normalized growth [45] of the same compound?
A: 0.499 (active)

Q: What about the normalized growth [46] of the same compound?
A: 0.123 (active)

Q: What about the normalized growth [47] of the same compound?
A: 0.316 (active)

Q: What about the normalized growth [48] of the same compound?
A: 0.102 (active)

Q: And the normalized growth [49]?
A: 0.308 (active)

Q: What about the normalized growth [50] of the same compound?
A: 0.108 (active)

Q: And the normalized growth [51]?
A: 0.23 (active)

Q: What about the normalized growth [52] of the same compound?
A: 0.988

Q: What about the normalized growth [53] of the same compound?
A: 0.103 (active)

Q: What about the normalized growth [54] of the same compound?
A: 0.221 (active)

Q: And the normalized growth [55]?
A: 0.282 (active)

Q: What about the normalized growth [56] of the same compound?
A: 0.5 (active)

Q: What about the normalized growth [57] of the same compound?
A: 0.154 (active)

Q: And the normalized growth [58]?
A: 0.576 (active)

Q: And the normalized growth [59]?
A: 0.507 (active)

Q: And the normalized growth [60]?
A: 0.11 (active)

Q: And the normalized growth [61]?
A: 0.265 (active)

Q: Which normalized growth [1] does the source give for `CO/N=C1/CC(C)(C)Cc2c(-c3ccn(C(=O)Nc4cccc(Cl)c4)n3)sc(SC)c21` here?
A: 0.981

Q: And the normalized growth [2]?
A: 0.965

Q: What about the normalized growth [3] of the same compound?
A: 0.968

Q: And the normalized growth [4]?
A: 0.969

Q: What about the normalized growth (locus YBR160W, strain CDC28, stronger effect = lower value) of the same compound?
A: 0.964

Q: And the normalized growth [5]?
A: 0.967

Q: What about the normalized growth (locus YDL028C, strain MPS1, stronger effect = lower value) of the same compound?
A: 0.963

Q: What about the normalized growth [6] of the same compound?
A: 0.975

Q: And the normalized growth (locus YDL108W, strain KIN28, stronger effect = lower value)?
A: 0.959

Q: And the normalized growth (locus YDL132W, strain cdc53, stronger effect = lower value)?
A: 0.967

Q: And the normalized growth [7]?
A: 0.983

Q: And the normalized growth [8]?
A: 0.973

Q: What about the normalized growth [9] of the same compound?
A: 0.971

Q: What about the normalized growth [10] of the same compound?
A: 0.974

Q: What about the normalized growth [11] of the same compound?
A: 0.996

Q: What about the normalized growth [12] of the same compound?
A: 0.993

Q: And the normalized growth [13]?
A: 1

Q: What about the normalized growth (locus YFL009W, strain cdc4, stronger effect = lower value) of the same compound?
A: 0.963

Q: And the normalized growth [14]?
A: 0.978

Q: And the normalized growth [15]?
A: 0.96

Q: And the normalized growth [16]?
A: 1

Q: What about the normalized growth [17] of the same compound?
A: 0.969

Q: What about the normalized growth [18] of the same compound?
A: 1

Q: What about the normalized growth [19] of the same compound?
A: 1.02

Q: And the normalized growth [20]?
A: 1

Q: What about the normalized growth [21] of the same compound?
A: 1.16 [resistant] (active)

Q: What about the normalized growth [22] of the same compound?
A: 1.13

Q: And the normalized growth [23]?
A: 1.1

Q: What about the normalized growth [24] of the same compound?
A: 0.989

Q: What about the normalized growth [25] of the same compound?
A: 0.972

Q: And the normalized growth [26]?
A: 1.02

Q: And the normalized growth (locus YJL128C, strain PBS2, stronger effect = lower value)?
A: 0.952

Q: What about the normalized growth [27] of the same compound?
A: 0.996

Q: And the normalized growth (locus YJR016C, strain ILV3, stronger effect = lower value)?
A: 0.97

Q: What about the normalized growth [28] of the same compound?
A: 1.06

Q: And the normalized growth [29]?
A: 1.1

Q: And the normalized growth [30]?
A: 0.993

Q: And the normalized growth [31]?
A: 0.98

Q: What about the normalized growth [32] of the same compound?
A: 0.988

Q: What about the normalized growth [33] of the same compound?
A: 0.968

Q: And the normalized growth [34]?
A: 1.06

Q: And the normalized growth [35]?
A: 0.968

Q: What about the normalized growth [36] of the same compound?
A: 0.98

Q: And the normalized growth [37]?
A: 1.02

Q: What about the normalized growth [38] of the same compound?
A: 0.984

Q: And the normalized growth [39]?
A: 0.977

Q: What about the normalized growth [40] of the same compound?
A: 0.978

Q: And the normalized growth [41]?
A: 0.97

Q: What about the normalized growth [42] of the same compound?
A: 0.981

Q: And the normalized growth [43]?
A: 0.983

Q: And the normalized growth (locus YNL161W, strain CBK1, stronger effect = lower value)?
A: 0.977

Q: What about the normalized growth [44] of the same compound?
A: 1.03

Q: What about the normalized growth (locus YNL207W, strain RIO2, stronger effect = lower value) of the same compound?
A: 0.971

Q: And the normalized growth [45]?
A: 0.969

Q: What about the normalized growth [46] of the same compound?
A: 0.992

Q: What about the normalized growth [47] of the same compound?
A: 0.966

Q: What about the normalized growth [48] of the same compound?
A: 0.993

Q: What about the normalized growth [49] of the same compound?
A: 0.98

Q: What about the normalized growth [50] of the same compound?
A: 1.05

Q: And the normalized growth [51]?
A: 0.984

Q: What about the normalized growth [52] of the same compound?
A: 0.971

Q: And the normalized growth [53]?
A: 1.02

Q: What about the normalized growth [54] of the same compound?
A: 1.04

Q: And the normalized growth [55]?
A: 1.02

Q: What about the normalized growth [56] of the same compound?
A: 0.969

Q: And the normalized growth [57]?
A: 1.13

Q: What about the normalized growth [58] of the same compound?
A: 0.963

Q: And the normalized growth [59]?
A: 0.975

Q: What about the normalized growth (locus YPR111W, strain DBF20, stronger effect = lower value) of the same compound?
A: 0.962

Q: What about the normalized growth [60] of the same compound?
A: 0.989

Q: And the normalized growth [61]?
A: 0.977
